Reference: the supplement of paper PMC3342239
Counter-ions that a name gives are not always drawn.

Test system: Saccharomyces cerevisiae
Assay: fraction of cells in G1 phase (DNA content, flow cytometry); higher = more cells with unreplicated DNA (G1 delay)
Conditions: temperature: 30 C; YPD; BY4741 PDR5+ SNQ2+; drug added to: actively dividing cells; 4.33 h
Experimental: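 S. cerevisiae cultures in YPD at 30°C were treated with each drug of the Enzo FDA-approved library at 20 µg/ml (final µM given per drug). Cells were fixed after 6–7 h (S1) or 6 h (S2), or after 4.33 h for BY4741 (S3), then stained with SYTOX Green. %G1 is the Dean-Jett-Fox G1 peak area divided by the G1+G2/M peak areas, written as a fraction and averaged over at least two independent experiments. DMSO reference: mean ~0.49; >0.60 is called High G1 and <0.3876 Low G1. Scale: lower means mitotic delay.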

SMILES	fraction of cells in G1 phase
CO[C@@]12[C@H](COC(N)=O)C3=C(C(=O)C(C)=C(N)C3=O)N1C[C@@H]1N[C@@H]12 [Mitomycin c] (59.8203 µM)	0.399
COC(=O)[C@H](c1ccccc1Cl)N1CCc2sccc2C1 [Clopidogrel sulfate] (62.1449 µM)	0.459
CCC(C)n1ncn(-c2ccc(N3CCN(c4ccc(OCC5COC(Cn6cncn6)(c6ccc(Cl)cc6Cl)O5)cc4)CC3)cc2)c1=O (stereo not given) [Itraconazole] (28.3427 µM)	0.493
O=c1[nH]c2ccccc2n1CCCN1CCN(C(c2ccccc2)c2ccccc2)CC1 [Oxatomide] (46.886 µM)	0.433
CC(C)(C)C(=O)C(Oc1ccc(Cl)cc1)n1ccnc1 (stereo not given) [Climbazole] (68.3135 µM)	0.496

Same assay, conditions: temperature: 30 C; YPD; JTY2953 pdr5 snq2 (sensitized); drug added to: actively dividing cells; 6 h

SMILES	fraction of cells in G1 phase
COC(=O)[C@H](c1ccccc1Cl)N1CCc2sccc2C1 [Clopidogrel sulfate] (62.1449 µM)	0.719
Clc1ccc(C(Cn2ccnc2)OCc2ccsc2Cl)c(Cl)c1 (stereo not given) [Tioconazole] (51.5839 µM)	0.427
CCC(C)n1ncn(-c2ccc(N3CCN(c4ccc(OCC5COC(Cn6cncn6)(c6ccc(Cl)cc6Cl)O5)cc4)CC3)cc2)c1=O (stereo not given) [Itraconazole] (28.3427 µM)	0.751
CN1CCC[C@@H]1CCO[C@](C)(c1ccccc1)c1ccc(Cl)cc1 [Clemastine fumarate] (58.1564 µM)	0.585
O=c1[nH]c2ccccc2n1CCCN1CCN(C(c2ccccc2)c2ccccc2)CC1 [Oxatomide] (46.886 µM)	0.791
CC(C)(C)C(=O)C(Oc1ccc(Cl)cc1)n1ccnc1 (stereo not given) [Climbazole] (68.3135 µM)	0.833
Clc1ccc(C(Cn2ccnc2)OCc2csc3c(Cl)cccc23)c(Cl)c1 (stereo not given) [Sertaconazole] (45.6852 µM)	0.3

Same assay, conditions: temperature: 30 C; YPD; JTY2953 pdr5 snq2 (sensitized); drug added to: cultures diluted from stationary phase; 6-7 h

SMILES	fraction of cells in G1 phase
CO[C@@]12[C@H](COC(N)=O)C3=C(C(=O)C(C)=C(N)C3=O)N1C[C@@H]1N[C@@H]12 [Mitomycin c] (59.8203 µM)	0.273
Cc1nc2c([nH]1)c(=O)n(C)c(=O)n2Cc1ccco1 [Furafylline] (76.8479 µM)	0.463
COc1ccc(CCN(C)CCCC(C#N)(c2ccc(OC)c(OC)c2)C(C)C)cc1OC (stereo not given) [Verapamil] (40.7249 µM)	0.507
COC(=O)[C@H](c1ccccc1Cl)N1CCc2sccc2C1 [Clopidogrel sulfate] (62.1449 µM)	0.642
C1COC(NC(C2CC2)C2CC2)=N1 [Rilmenidine hemifumarate] (110.956 µM)	0.483
COc1ccccc1N1CCN(CC(O)COc2cccc3ccccc23)CC1 (stereo not given) [Naftopidil 2HCl] (50.9551 µM)	0.564
Clc1ccc(C(Cn2ccnc2)OCc2ccsc2Cl)c(Cl)c1 (stereo not given) [Tioconazole] (51.5839 µM)	0.863
COc1ccc(C2CNC(=O)C2)cc1OC1CCCC1 (stereo not given) [Rolipram] (72.6347 µM)	0.497
CC(N)C12CC3CC(CC(C3)C1)C2 (stereo not given) [Rimantadine HCl] (111.54 µM)	0.484
CCCc1cc(C(N)=S)ccn1 [Prothionamide] (110.943 µM)	0.482
COc1cc2nc(N3CCN(C(=O)C4CCCO4)CC3)nc(N)c2cc1OC (stereo not given) [Terazosin HCl] (51.6206 µM)	0.504
COc1ccc2cc(CCC(C)=O)ccc2c1 [Nabumetone] (87.6065 µM)	0.535
CCC(C)n1ncn(-c2ccc(N3CCN(c4ccc(OCC5COC(Cn6cncn6)(c6ccc(Cl)cc6Cl)O5)cc4)CC3)cc2)c1=O (stereo not given) [Itraconazole] (28.3427 µM)	0.667
C#C[C@]1(O)CC[C@H]2[C@@H]3CCC4=CC(=O)CC[C@@H]4[C@H]3CC[C@@]21C [Norethindrone] (67.0176 µM)	0.552
O=C1CC2(CCCC2)CC(=O)N1CCCCN1CCN(c2ncccn2)CC1 [Buspirone HCl] (51.8789 µM)	0.499
C[C@H](N[C@@H](CCc1ccccc1)C(=O)O)C(=O)N1CCC[C@H]1C(=O)O [Enalaprilat] (57.4049 µM)	0.491
O=C(O)Cc1ccccc1Nc1c(Cl)cccc1Cl [Diclofenac, Na] (67.5321 µM)	0.473
C/N=C(/NC#N)NCCSCc1csc(NC(=N)N)n1 [Tiotidine] (64.0163 µM)	0.478
CS(=O)(=O)CCNCc1ccc(-c2ccc3ncnc(Nc4ccc(OCc5cccc(F)c5)c(Cl)c4)c3c2)o1 [Lapatinib] (34.4192 µM)	0.565
CN1CCC[C@@H]1CCO[C@](C)(c1ccccc1)c1ccc(Cl)cc1 [Clemastine fumarate] (58.1564 µM)	0.66
O=c1[nH]c2ccccc2n1CCCN1CCN(C(c2ccccc2)c2ccccc2)CC1 [Oxatomide] (46.886 µM)	0.836
CC(C)(C)C(=O)C(Oc1ccc(Cl)cc1)n1ccnc1 (stereo not given) [Climbazole] (68.3135 µM)	0.719
Cc1nccn1CC1CCc2c(c3ccccc3n2C)C1=O (stereo not given) [Ondansetron] (68.1729 µM)	0.463
Clc1ccc(C(Cn2ccnc2)OCc2csc3c(Cl)cccc23)c(Cl)c1 (stereo not given) [Sertaconazole] (45.6852 µM)	0.869
CN(C/C=C/C#CC(C)(C)C)Cc1cccc2ccccc12 [Terbinafine HCl] (68.6247 µM)	0.5
COC(=O)c1ccc(=O)c2nc3c(=CO)c(O)cc(=O)c3[nH]c12 [Lomofungin] (63.6422 µM)	0.495
CC(=O)CCCCn1c(=O)c2c(ncn2C)n(C)c1=O [Pentoxifylline] (71.8614 µM)	0.487
CCN1CCC[C@H]1CNC(=O)c1c(OC)ccc(Br)c1OC [Remoxipride] (53.8681 µM)	0.525
